{"source": "PubChem BioAssay (NCI)", "key": {"[1]": {"assay": "NCI Yeast Anticancer Drug Screen. Data for the rad52 strain (AID 147)", "conditions": "S. cerevisiae rad52 mutant growth inhibition, hits give high values", "method_in_brief": "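Genetically altered yeast (DNA damage repair defect) treated with compound; inhibition calculated relative to vehicle.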"}, "[2]": {"assay": "NCI Yeast Anticancer Drug Screen. Data for the wt1 strain (AID 149)", "conditions": "S. cerevisiae wt1 strain (SPY 50644) growth inhibition, hits give high values", "method_in_brief": "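Each compound is tested on wt1 yeast and the loss of growth versus vehicle gives the inhibition value.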"}, "[3]": {"assay": "NCI Yeast Anticancer Drug Screen. Data for the rad50EPP+ strain (AID 151)", "conditions": "S. cerevisiae rad50 mutant strain, hits give high values", "method_in_brief": "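Strain rad50EPP+; compound exposure; % growth inhibition vs vehicle.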"}, "[4]": {"assay": "NCI Yeast Anticancer Drug Screen. Data for the mgt1 strain (AID 153)", "conditions": "S. cerevisiae mgt1 mutant growth inhibition, hits give high values", "method_in_brief": "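Read-out: yeast growth inhibition vs vehicle control. Strain mgt1, drawn from a panel altered in DNA damage repair or cell cycle control.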"}, "[5]": {"assay": "NCI Yeast Anticancer Drug Screen. Data for the rad50 strain (AID 155);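 also: 0% = growth of vehicle-only cultures of the same strain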", "conditions": "S. cerevisiae rad50 strain growth inhibition, hits give high values", "method_in_brief": "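Vehicle-treated cultures provide the reference for the growth inhibition reported for compound-exposed, repair-deficient yeast.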"}, "[6]": {"assay": "NCI Yeast Anticancer Drug Screen. Data for the mec2-1 strain (AID 157)", "conditions": "S. cerevisiae mec2-1 strain, hits give high values", "method_in_brief": "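Cells of the genetically defined mec2-1 yeast strain are incubated with test compound. Inhibition of growth is calculated against vehicle-treated controls.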"}, "[7]": {"assay": "NCI Yeast Anticancer Drug Screen. Data for the rad14 strain (AID 159)", "conditions": "S. cerevisiae rad14 strain growth inhibition, hits give high values", "method_in_brief": "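Inhibition of growth is reported for a repair-deficient yeast mutant following compound treatment, calculated relative to cultures that received vehicle.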"}, "[8]": {"assay": "NCI Yeast Anticancer Drug Screen. Data for the sgs1 mgt1 strain (AID 161)", "conditions": "S. cerevisiae sgs1 mgt1 strain, hits give high values", "method_in_brief": "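Test agents were incubated with a DNA-repair-mutant yeast strain. Growth was then read and compared against vehicle-treated controls.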"}, "[9]": {"assay": "NCI Yeast Anticancer Drug Screen. Data for the CLN2oe strain (AID 163)", "conditions": "S. cerevisiae CLN2oe strain, hits give high values", "method_in_brief": "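Strain altered in cell-cycle control, incubated with compound; growth compared to solvent-treated controls.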"}, "[10]": {"assay": "NCI Yeast Anticancer Drug Screen. Data for the cln2 rad14 strain (AID 165)", "conditions": "S. cerevisiae cln2 rad14 strain, hits give high values", "method_in_brief": "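The screen exposed genetically defined yeast (cln2 rad14) to test compounds and scored growth inhibition relative to vehicle-treated controls.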"}, "[11]": {"assay": "NCI Yeast Anticancer Drug Screen. Data for the bub3 strain (AID 167)", "conditions": "S. cerevisiae bub3 mutant strain, hits give high values", "method_in_brief": "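Mutant yeast screening strain plus compound; vehicle-treated cultures serve as the 0% inhibition reference.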"}, "[12]": {"assay": "NCI Yeast Anticancer Drug Screen. Data for the wt2 strain (AID 169)", "conditions": "S. cerevisiae wt2 strain growth inhibition, hits give high values", "method_in_brief": "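Steps: yeast strain treated with compound; growth recorded; inhibition calculated relative to cultures given vehicle alone.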"}, "[13]": {"assay": "NCI Yeast Anticancer Drug Screen. Data for the mlh1 strain (AID 171)", "conditions": "S. cerevisiae mlh1 strain growth inhibition, hits give high values", "method_in_brief": "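Yeast screen: mutant strain plus compound, growth scored against vehicle control wells.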"}, "[14]": {"assay": "NCI Yeast Anticancer Drug Screen. Data for the sgs1 strain (AID 173)", "conditions": "S. cerevisiae sgs1 mutant, hits give high values", "method_in_brief": "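Inhibition of yeast growth served as the measure. The mutant strain was treated with each compound, and growth was normalised to cultures receiving vehicle alone.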"}, "[15]": {"assay": "NCI Yeast Anticancer Drug Screen. Data for the mlh1 rad18 strain (AID 175)", "conditions": "S. cerevisiae mlh1 rad18 strain growth inhibition, hits give high values", "method_in_brief": "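Compound-treated yeast growth, normalised to vehicle controls. Strain bears defined DNA repair mutations.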"}, "[16]": {"conditions": "at 5.0 µM (retest, dose inferred, filed as 0.5)"}, "[17]": {"conditions": "at 50.0 µM (retest, dose inferred, filed as 5.0)"}}, "note": "About 79,000 compounds went through this panel and 15% of them were active in at least one assay; those are over-represented in the sample as a whole. Values without a mark were called inactive. Active and inactive are the calls of the source. Rule as the data show it: active = growth inhibition above about 70%; inactive = the rest."}
{"smiles": "NCCNCCNc1ccc(NCCNCCN)c2c1C(=O)c1c(O)ccc(O)c1C2=O", "values": [{"measurement": "growth inhibition", "setting": "[1]; at 1.2 µM", "value": 34, "unit": "%"}, {"measurement": "growth inhibition", "setting": "[1]; at 3.7 µM", "value": 48, "unit": "%"}, {"measurement": "growth inhibition", "setting": "[1]; at 11.0 µM", "value": "91% (active)"}, {"measurement": "growth inhibition", "setting": "[1]; at 33.0 µM", "value": "93% (active)"}, {"measurement": "growth inhibition", "setting": "[1]; at 100.0 µM", "value": "85% (active)"}, {"measurement": "growth inhibition", "setting": "[2]; at 1.2 µM", "value": -49, "unit": "%"}, {"measurement": "growth inhibition", "setting": "[2]; at 3.7 µM", "value": -2, "unit": "%"}, {"measurement": "growth inhibition", "setting": "[2]; at 11.0 µM", "value": -4, "unit": "%"}, {"measurement": "growth inhibition", "setting": "[2]; at 33.0 µM", "value": 0, "unit": "%"}, {"measurement": "growth inhibition", "setting": "[2]; at 100.0 µM", "value": 12, "unit": "%"}, {"measurement": "growth inhibition", "setting": "[3]; at 1.2 µM", "value": 9, "unit": "%"}, {"measurement": "growth inhibition", "setting": "[3]; at 3.7 µM", "value": 36, "unit": "%"}, {"measurement": "growth inhibition", "setting": "[3]; at 11.0 µM", "value": 69, "unit": "%"}, {"measurement": "growth inhibition", "setting": "[3]; at 33.0 µM", "value": "84% (active)"}, {"measurement": "growth inhibition", "setting": "[3]; at 100.0 µM", "value": 69, "unit": "%"}, {"measurement": "growth inhibition", "setting": "[4]; at 1.2 µM", "value": -2, "unit": "%"}, {"measurement": "growth inhibition", "setting": "[4]; at 3.7 µM", "value": 0, "unit": "%"}, {"measurement": "growth inhibition", "setting": "[4]; at 11.0 µM", "value": 1, "unit": "%"}, {"measurement": "growth inhibition", "setting": "[4]; at 33.0 µM", "value": 7, "unit": "%"}, {"measurement": "growth inhibition", "setting": "[4]; at 100.0 µM", "value": 19, "unit": "%"}, {"measurement": "growth inhibition", "setting": "[5]; at 1.2 µM", "value": 17, "unit": "%"}, {"measurement": "growth inhibition", "setting": "[5]; at 3.7 µM", "value": 49, "unit": "%"}, {"measurement": "growth inhibition", "setting": "[5]; [16]", "value": 20, "unit": "%"}, {"measurement": "growth inhibition", "setting": "[5]; at 11.0 µM", "value": "82% (active)"}, {"measurement": "growth inhibition", "setting": "[5]; at 33.0 µM", "value": "88% (active)"}, {"measurement": "growth inhibition", "setting": "[5]; [17]", "value": 66, "unit": "%"}, {"measurement": "growth inhibition", "setting": "[5]; at 50.0 µM", "value": "87.7% (active)"}, {"measurement": "growth inhibition", "setting": "[5]; at 100.0 µM", "value": "84% (active)"}, {"measurement": "growth inhibition", "setting": "[6]; at 1.2 µM", "value": 27, "unit": "%"}, {"measurement": "growth inhibition", "setting": "[6]; at 3.7 µM", "value": 1, "unit": "%"}, {"measurement": "growth inhibition", "setting": "[6]; [16]", "value": 0, "unit": "%"}, {"measurement": "growth inhibition", "setting": "[6]; at 11.0 µM", "value": -7, "unit": "%"}, {"measurement": "growth inhibition", "setting": "[6]; at 33.0 µM", "value": 11, "unit": "%"}, {"measurement": "growth inhibition", "setting": "[6]; [17]", "value": 45, "unit": "%"}, {"measurement": "growth inhibition", "setting": "[6]; at 50.0 µM", "value": 0.2, "unit": "%"}, {"measurement": "growth inhibition", "setting": "[6]; at 100.0 µM", "value": 31, "unit": "%"}, {"measurement": "growth inhibition", "setting": "[7]; at 1.2 µM", "value": -4, "unit": "%"}, {"measurement": "growth inhibition", "setting": "[7]; at 3.7 µM", "value": -2, "unit": "%"}, {"measurement": "growth inhibition", "setting": "[7]; at 11.0 µM", "value": 0, "unit": "%"}, {"measurement": "growth inhibition", "setting": "[7]; at 33.0 µM", "value": 5, "unit": "%"}, {"measurement": "growth inhibition", "setting": "[7]; at 100.0 µM", "value": 15, "unit": "%"}, {"measurement": "growth inhibition", "setting": "[8]; [16]", "value": -6, "unit": "%"}, {"measurement": "growth inhibition", "setting": "[8]; [17]", "value": 8, "unit": "%"}, {"measurement": "growth inhibition", "setting": "[8]; at 50.0 µM", "value": 15.1, "unit": "%"}, {"measurement": "growth inhibition", "setting": "[9]; at 1.2 µM", "value": -10, "unit": "%"}, {"measurement": "growth inhibition", "setting": "[9]; at 3.7 µM", "value": -7, "unit": "%"}, {"measurement": "growth inhibition", "setting": "[9]; at 11.0 µM", "value": -10, "unit": "%"}, {"measurement": "growth inhibition", "setting": "[9]; at 33.0 µM", "value": -9, "unit": "%"}, {"measurement": "growth inhibition", "setting": "[9]; at 100.0 µM", "value": 40, "unit": "%"}, {"measurement": "growth inhibition", "setting": "[10]; [16]", "value": 32, "unit": "%"}, {"measurement": "growth inhibition", "setting": "[10]; [17]", "value": 34, "unit": "%"}, {"measurement": "growth inhibition", "setting": "[10]; at 50.0 µM", "value": 7, "unit": "%"}, {"measurement": "growth inhibition", "setting": "[11]; at 1.2 µM", "value": -4, "unit": "%"}, {"measurement": "growth inhibition", "setting": "[11]; at 3.7 µM", "value": -11, "unit": "%"}, {"measurement": "growth inhibition", "setting": "[11]; [16]", "value": 20, "unit": "%"}, {"measurement": "growth inhibition", "setting": "[11]; at 11.0 µM", "value": -10, "unit": "%"}, {"measurement": "growth inhibition", "setting": "[11]; at 33.0 µM", "value": -8, "unit": "%"}, {"measurement": "growth inhibition", "setting": "[11]; [17]", "value": -1, "unit": "%"}, {"measurement": "growth inhibition", "setting": "[11]; at 50.0 µM", "value": -1.95, "unit": "%"}, {"measurement": "growth inhibition", "setting": "[11]; at 100.0 µM", "value": 20, "unit": "%"}, {"measurement": "growth inhibition", "setting": "[12]; at 1.2 µM", "value": -3, "unit": "%"}, {"measurement": "growth inhibition", "setting": "[12]; at 3.7 µM", "value": -3, "unit": "%"}, {"measurement": "growth inhibition", "setting": "[12]; at 11.0 µM", "value": -3, "unit": "%"}, {"measurement": "growth inhibition", "setting": "[12]; at 33.0 µM", "value": 14, "unit": "%"}, {"measurement": "growth inhibition", "setting": "[12]; at 100.0 µM", "value": 53, "unit": "%"}, {"measurement": "growth inhibition", "setting": "[13]; at 1.2 µM", "value": 0, "unit": "%"}, {"measurement": "growth inhibition", "setting": "[13]; at 3.7 µM", "value": -2, "unit": "%"}, {"measurement": "growth inhibition", "setting": "[13]; at 11.0 µM", "value": -1, "unit": "%"}, {"measurement": "growth inhibition", "setting": "[13]; at 33.0 µM", "value": -1, "unit": "%"}, {"measurement": "growth inhibition", "setting": "[13]; at 100.0 µM", "value": 16, "unit": "%"}, {"measurement": "growth inhibition", "setting": "[14]; at 1.2 µM", "value": 1, "unit": "%"}, {"measurement": "growth inhibition", "setting": "[14]; at 3.7 µM", "value": 4, "unit": "%"}, {"measurement": "growth inhibition", "setting": "[14]; at 11.0 µM", "value": 2, "unit": "%"}, {"measurement": "growth inhibition", "setting": "[14]; at 33.0 µM", "value": 13, "unit": "%"}, {"measurement": "growth inhibition", "setting": "[14]; at 100.0 µM", "value": 25, "unit": "%"}, {"measurement": "growth inhibition", "setting": "[15]; [16]", "value": 11, "unit": "%"}, {"measurement": "growth inhibition", "setting": "[15]; [17]", "value": 0, "unit": "%"}, {"measurement": "growth inhibition", "setting": "[15]; at 50.0 µM", "value": 16.5, "unit": "%"}]}
